Tested on: HeLa
Experiment: percent cells in G2/M phase; higher = more G2/M arrest
Conditions: 10 µM; 20 h; hit class: G2/M-phase inhibitor
Procedure: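 HTS of 79,827 drug-like compounds at 10 uM. HeLa cells in 384-well plates were treated for 20 h, fixed, stained with Vybrant DyeCycle Green and scanned on an Acumen eX3 cytometer to give per-well cell cycle profiles. Only G2/M hits (>=67% G2/M) are listed.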

| SMILES | percent cells in G2/M phase [%] |
| --- | --- |
| CC(=O)Nc1ccc(Nc2nc(-c3c(C)nc4ccccn34)cs2)cc1 | 78 |
| O=C(CSc1nc2ccc([N+](=O)[O-])cc2s1)c1ccc(Cl)cc1 | 69.3 |
| O=c1[nH]c(/C=C/c2ccccc2F)nc2ccccc12 | 76.3 |
| O=c1[nH]c(/C=C/c2ccccc2)nc2ccccc12 | 69.3 |
| CCN(CC)CCN1C(=O)C(=O)C(=C(O)c2ccccc2)C1c1ccccc1F (centres undefined) | 68.3 |
| COC(=O)Nc1nc2cc(C(=O)c3ccccc3)ccc2[nH]1 [Mebendazole] | 76.8 |
| COC(=O)Nc1nc2ccc(SC(C)C)cc2[nH]1 [Methiazole] | 72.9 |
| CC(=O)O[C@H]1C(=O)[C@@]2(C)[C@H]([C@H](OC(=O)c3ccccc3)[C@]3(O)C[C@H](OC(=O)[C@H](O)[C@@H](NC(=O)c4ccccc4)c4ccccc4)C(C)=C1C3(C)C)[C@]1(OC(C)=O)CO[C@@H]1C[C@@H]2O [Paclitaxel] | 75.7 |
| COc1ccc(/C=C/c2ccc3cccc(O)c3n2)cc1C | 71.7 |
| COc1ccccc1NC1=CC(=O)CC(c2ccccc2)C1 (centres undefined) | 70.1 |
| O=C(O)c1ccccc1SC1CC(=O)N(c2ccc(Br)cc2)C1=O (centres undefined) | 75.3 |
| COc1cc(NS(=O)(=O)c2ccc(NC(C)=O)cc2)c(OC)cc1Cl | 71 |
| COC(=O)Nc1nc2cc(Sc3ccccc3)ccc2[nH]1 [Fenbendazole] | 66.2 |
| COc1cc(-c2onc3ccc(Cl)cc23)cc(OC)c1OC | 78.1 |
